Measured values as given in PubChem BioAssay (NCATS).
Inconclusive results are not listed. Entries that show only a call come without a potency. Unmarked numbers belong to inactive results. Calls of active or inactive are those of the source. The call rests on the fitted dose curve; in most records, active means well fitted curve in the direction sought with a large enough effect; inconclusive means small, poorly fitted or top-dose-only effect, or another doubt; inactive means no such curve, though single readings can be large; an effect the other way counts as inactive or inconclusive.

Legend:
[1] = molecular target: Cellular tumor antigen p53 (Homo sapiens) (UniProt P04637); test: Primary qHTS for small molecule compounds that upregulate eGFP-tagged delta133p53alpha (in N-terminal) cells. (AID 2060322); details: NCI-H358 eGFP-delta133p53alpha fluorescence, 24 h; activation: active compounds read high; further: nearly all actives have a fitted effect of over 75% in size; further: potency means the concentration at half of the fitted maximal effect;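 on activation: cells pre-induced with doxycycline then dosed without doxycycline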
In short: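 NCI-H358 cells pre-induced 24 h with 10 ng/ml doxycycline for eGFP-delta133p53alpha, plated dox-free and exposed 24 h at 37C to titrated compounds. Fixed, Hoechst-stained; gated GFP peak intensity by laser scanning cytometry, normalized to DMSO (0%) and 57.5 uM 5-azacytidine (100%).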

[2] = molecular target: Aldehyde dehydrogenase, mitochondrial (Homo sapiens) (UniProt P05091); test: qHTS for Inhibitors of the Aldehyde Dehydrogenase Family (ALDH2) Primary screen (AID 2061308); details: ALDH2 enzyme inhibition qHTS, 1536-well; series mostly up to 56 µM; further: nearly all actives have a fitted effect of over 55% in size
[3] = molecular target: Retinaldehyde dehydrogenase 3 (Homo sapiens) (UniProt P47895); test: qHTS for Inhibitors of the Aldehyde Dehydrogenase Family (ALDH1A3) Primary screen (AID 2061315); details: ALDH inhibition qHTS; series mostly up to 56 µM

Cellular tumor antigen p53 (Homo sapiens), sequence (P04637 whole entry, looked up): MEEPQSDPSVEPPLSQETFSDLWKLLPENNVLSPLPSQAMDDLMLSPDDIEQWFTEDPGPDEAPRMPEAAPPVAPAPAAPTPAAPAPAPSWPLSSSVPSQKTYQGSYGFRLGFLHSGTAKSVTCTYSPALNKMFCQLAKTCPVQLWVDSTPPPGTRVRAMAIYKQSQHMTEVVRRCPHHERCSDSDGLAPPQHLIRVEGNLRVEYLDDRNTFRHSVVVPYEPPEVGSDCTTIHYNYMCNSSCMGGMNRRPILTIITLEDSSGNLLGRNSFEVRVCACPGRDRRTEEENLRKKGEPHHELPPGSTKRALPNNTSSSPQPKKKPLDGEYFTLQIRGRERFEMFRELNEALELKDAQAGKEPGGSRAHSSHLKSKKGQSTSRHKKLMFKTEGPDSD

Compound	activation [1]	activity change, negative = inhibition [2]	activity change, negative = inhibition [3]	Potency [2]	Potency [3]	Potency [1]
Oc1ccc2c3c1O[C@H]1[C@H](N(CCCl)CCCl)CC[C@@]4(O)[C@@H](C2)N(CC2CC2)CC[C@]314	-14.3%	-5.73% [at 11.2 µM]	-18.8% [at 11.2 µM]			
COc1c(C(C)C)cc2c(c1O)[C@@]1(C(=O)O)CCCC(C)(C)C1CC2 (some centres undefined)	-13%			inactive	inactive	
COC1CC(OC2CCC3(C)C(=CCC4C3CCC3(C)C(C(C)OC5OC(COC6OC(CO)C(O)C(O)C6O)C(O)C(O)C5O)CCC43O)C2)OC(C)C1OC1OC(C)C(O)C(OC)C1O (centres undefined)	5.34%			inactive	inactive	
CC(=O)O[C@@H]1[C@H]2CC[C@H]3[C@@](C)(O)[C@@H]4C[C@H](O)C(C)(C)[C@@]4(O)[C@H](O)C[C@@]13C[C@@]2(C)O	6.87%			inactive	inactive	
C[C@]12CC[C@H](O[C@@H]3O[C@H](CO)[C@@H](O)[C@H](O)[C@H]3O)CC1CC[C@@H]1C2CC[C@]2(C)[C@@H](C3=CC(=O)OC3)CC[C@]12O (some centres undefined)				inactive	inactive	11700 nM (active)
CC12Cc3cn[nH]c3C=C1CCC1C2CCC2(C)C1CCC2(C)O (centres undefined)	8.33%			inactive	inactive	
COCC(C(=O)OC1CC2CCC(C1)N2C)c1ccccc1 (centres undefined)	4.33%			inactive	inactive	
O=C(N[C@H]1CN2CCC1CC2)c1cc2cccc(Cl)c2s1	38.7%			inactive	inactive	
CN(CC[C@H](N)CC(=O)N[C@H]1C=C[C@@H](n2ccc(N)nc2=O)O[C@@H]1C(=O)O)C(=N)N	7.14%	-3.48% [at 11.2 µM]	7.62% [at 11.2 µM]			
COC1=CC(=O)O[C@@H](CCc2ccccc2)C1	-13.4%			inactive	inactive	
CN1C(=O)N(c2ccc(C#N)c(C(F)(F)F)c2)C(=O)[C@@]1(CO)c1ccccc1	-3.67%			inactive	inactive	
CC(C)(C)[C@]1(O)C[C@@H]2OC(=O)C[C@@]23C(=O)O[C@@H]2OC(=O)[C@@H](O)[C@]213	-1.79%			inactive	inactive	
C=C(C)[C@H]1O[C@H]2CC[C@@]3(C)[C@@](O)(CC[C@H]4[C@@H]5OC(C)(C)[C@H]6C[C@@H]7C(=C)Cc8c(Cl)cc9[nH]c(c5c9c8[C@@]76O)[C@@]43C)[C@]23O[C@@H]3[C@H]1O	-8.93%			inactive	inactive	
C[C@H](Nc1ncnc2nc[nH]c12)c1nc2ccc(F)cc2c(=O)n1-c1ccccc1	11.6%			inactive	inactive	
CC(=O)O[C@H]1CC[C@H]2[C@@H]3CC[C@H]4CC(=O)C=C(C)[C@]4(C)[C@H]3CC[C@]12C	-6.33%			inactive	inactive	
CC[C@@H]1/C=C/C=C/C[C@H](C)C(O)[C@](C)(O)C(=O)[C@H](C)C(O)[C@H](C)C(=O)[C@H](C)[C@@H](O)[C@H](C)/C=C/C(=O)O[C@H]2[C@@H](C)[C@@H](CC1)O[C@]1(O[C@H](C[C@H](C)O)[C@H](C)CC1=O)[C@@H]2C (some centres undefined)	-12.2%			inactive	inactive	
Cc1cccc(NC(=O)c2ccc(C(F)(F)F)cc2C(=O)O)n1	1%			inactive	inactive	
CC[C@@H]1C[C@H]2CC[C@H](O2)[C@H](C)C(=O)O[C@@H](C)C[C@@H]2CC[C@@H](O2)[C@@H](C)C(=O)O[C@H](C)C[C@H]2CC[C@H](O2)[C@H](C)C(=O)O[C@@H](C)C[C@@H]2CC[C@@H](O2)[C@@H](C)C(=O)O1	-13.7%			inactive	inactive	
COc1cc(O)c2c(c1)/C=C/C[C@@H](O)[C@@H](O)C(=O)CCC[C@H](C)OC2=O	-12.2%			inactive	inactive	
COC(=O)C1(C)CCC(O)C2(C)c3cc(O)c(C(C)C)cc3C(O)C(OC(C)=O)C12 (centres undefined)	-2.68%			inactive	inactive	
C=C[C@H]1CN2CC[C@H]1C[C@@H]2[C@@H](O)c1ccnc2ccccc12	3.57%			inactive	inactive	
CC(=O)O[C@@H]1[C@@H](O)[C@H]2O[C@@H]3C=C(C)[C@@H](O)C[C@]3(CO)[C@]1(C)[C@]21CO1				inactive	inactive	1480 nM (active)
CCC1C2CC3C4N(C)c5ccccc5C45CC(C2C5O)N3C1O (centres undefined)	9.82%			inactive	inactive	
O=C(N[C@@H](COc1ccc2[nH]c(=O)[nH]c2c1)c1ccccc1)c1cccn(Cc2ccc(F)c(F)c2)c1=O				inactive	inactive	30600 nM (active)
CC1=C[C@H]2O[C@@H]3C[C@H]4OC(=O)/C=C/C=C/C(=O)OCC/C(C)=C/C(=O)OC[C@@]2(CC1)[C@]4(C)[C@]31CO1				inactive	inactive	16.5 nM (active)
CCC1NC(=O)C2C(Cl)C(Cl)CN2C(=O)C(C(C)O)NC(=O)CC(c2ccccc2)NC(=O)C(CO)NC1=O (centres undefined)	8.93%			inactive	inactive	
CN1C(=O)C(Cc2ccc3ccccc3c2)N=C(c2ccc(O)cc2)c2cc(Cl)ccc21 (centres undefined)	10.3%			inactive	inactive	

Compound	activation [1]	activity change, negative = inhibition [2]	activity change, negative = inhibition [3]	Potency [2]	Potency [3]	Potency [1]
CC1CCCCCC(=O)c2c(O)cc(O)cc2CC(=O)O1 (centres undefined)	-18.3%			inactive	inactive	
CCCCOC(=O)c1ccnc2cc(C(OCCN3CCCCC3)c3ccccc3Cl)sc12 (centres undefined)	25.7%			inactive	inactive	
CC[C@H]1CN2CC[C@H]1C[C@@H]2[C@@H](O)c1ccnc2ccc(OC)cc12	17.9%			inactive	inactive	
C[C@]12CC[C@H](O)CC1=CC[C@@H]1C2CC[C@]2(C)[C@@H](C3=CC(=O)OC3)CC[C@]12O (some centres undefined)	2.29%			inactive	inactive	
C[C@]12CC[C@H](O)C[C@@H]1CC[C@@H]1[C@@H]2CC[C@]2(C)C(=O)CC[C@@H]12	6.33%			inactive	inactive	
CCN1CC2(COC)C3[C@@H](OC)C4C1C3(C1C[C@]3(O)[C@H](OC(=O)c5ccccc5)C1[C@]4(OC(C)=O)[C@@H](O)[C@@H]3OC)[C@H](OC)C[C@H]2O (some centres undefined)	8.33%			inactive	inactive	
C/C=C(\C)C(=O)OC1CC2C(CC=C3CC(OC4CC(OC)C(OC5CC(OC)C(OC6CC(OC)C(OC7CC(OC)C(O)C(C)O7)C(C)O6)C(C)O5)C(C)O4)CCC32C)C2(O)CCC(C(C)=O)C12C (centres undefined)	-6.11%			inactive	inactive	
C/C=C1/CN2CC[C@]34C(=Nc5ccccc53)[C@@H]2C[C@@H]1[C@H]4C(=O)OC	17.9%			inactive	inactive	
CC[C@@H](C)[C@H]1C(=O)O[C@H](C(C)C)C(=O)N(C)[C@@H]([C@@H](C)CC)C(=O)O[C@H](C(C)C)C(=O)N(C)[C@@H]([C@H](C)CC)C(=O)O[C@H](C(C)C)C(=O)N1C	9.82%			inactive	inactive	
CC1=CC2/C=C(\C)CCC(O)C(O)/C=C/C(=O)OC23C(=O)NC(CC(C)C)C3C1C (centres undefined)	0.763%			inactive	inactive	
CCN1C[C@]2(COC)CC[C@H](O)[C@@]34C5C[C@@H]6[C@@H](OC)C[C@@](OC(C)=O)(C5[C@@H]6OC(C)=O)[C@H]([C@H](OC)C23)[C@@H]14 (some centres undefined)	8.04%			inactive	inactive	
COC1CC(=O)C23C(=O)NC(CC(C)C)C2C(C)=C(C)C(OO)C3/C=C(\C)CCC(O)C1O (centres undefined)	-4.58%			inactive	inactive	
CC(=O)C1CCC2C3CCC4C[C@@H](O)CCC4(C)C3CCC12C (some centres undefined)	-2.33%			inactive	inactive	
CC[C@H]1CN2CC[C@H]1C[C@H]2[C@H](O)c1ccnc2ccc(OC)cc12	7.14%			inactive	inactive	
COC(=O)C12C(=O)C(C)(O)C(=O)C1(C)C(C)=CC1C34CCC(OC3=O)C(C)(CO)C4CCC12C (centres undefined)	-16.8%			inactive	inactive	
CC1=CC2/C=C(\C)CCCC(O)/C=C/C(=O)OC23C(=O)NC(CC(C)C)C3C1C (centres undefined)	1.79%			inactive	inactive	
C[C@@H]1O[C@@H](O[C@H]2CC[C@@]3(C)C(CC[C@@H]4C3CC[C@]3(C)[C@@H](C5=CC(=O)OC5)CC[C@]43O)C2)[C@H](O)[C@H](O)[C@H]1O (some centres undefined)				inactive	inactive	1650 nM (active)
C=CC(C)(C)c1[nH]c2cccc3c2c1C[C@@H]1[C@@H]3[C@@H](OC(C)=O)[C@H](C)CN1C	1.53%			inactive	inactive	
C[C@]12CC[C@H]3[C@@H](CCC4=C/C(=N/OCC(=O)O)CC[C@@]43C)[C@@H]1CC[C@@H]2O	13.7%			inactive	inactive	
C=C1[C@@H](C)[C@H]2[C@H](Cc3ccccc3)NC(=O)[C@]23[C@H](OC(C)=O)/C=C/[C@](C)(O)C(=O)[C@@H](C)C/C=C/[C@H]3[C@@H]1O	-8.04%			inactive	inactive	
COc1ccc(CN(C(=O)[C@@H](N)Cc2c(C)cc(C(N)=O)cc2C)[C@@H](C)c2ncc(-c3ccccc3)[nH]2)cc1C(=O)O	12.3%			inactive	inactive	
CCC1=CC2CN3CCc4c([nH]c5ccccc45)[C@@](C(=O)OC)(C2)[C@@H]13	6.11%			inactive	inactive	
Cc1sc2c(c1C)C(c1ccc(Cl)cc1)=NC(CC(=O)OC(C)(C)C)c1nnc(C)n1-2 (centres undefined)	7.64%			inactive	inactive	
O=C1C[C@@H]2OCC=C3CN4CC[C@]56c7ccccc7N1[C@H]5[C@H]2[C@H]3C[C@H]46	-3.57%			inactive	inactive	
CCCOC(=O)Cc1ccc(OCC(=O)N(CC)CC)c(OC)c1	4.33%			inactive	inactive	
CC(C)(C)c1cc(C(C)(C)C)c2c(c1)C(O)(C(F)(F)F)C(=O)O2 (centres undefined)	23.2%			inactive	inactive	
